According to PubChem BioAssay (Tox21):
“And” between values parts separate entries of the source, which are not always exact repeats. Equal entries are not always repeated. Inconclusive results are not listed. More than one record can exist for a structure, and the calls need not agree. The source made the active and inactive calls. Unless noted, calls follow the shape of the dose curve; as a rule, active = well fitted curve in the direction sought with a large enough effect in the repeat runs; inconclusive = weak or mixed curves; inactive = no such curve, though single readings can be large; an effect the other way counts as inactive or inconclusive.

Columns and labels:
[1] = qHTS assay to identify small molecule agonists of the estrogen receptor alpha (ER-alpha) signaling pathway in the presence of an antagonist - cell viability counter screen (AID 1259386);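 also: cells exposed to compounds for 22 h at 37 °C before the viability read; nearly all actives have a fitted effect of over 30% in size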; also: potency is read from the fitted curve at half-maximal effect
How it was run: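 Cytotoxicity was measured in parallel with the ERE-luciferase agonist screen, in the same wells. The cells were VM7Luc4E2, which endogenously express ER-alpha, and treatment was with compounds plus 10.0nM ICI-182,780 for 22hr.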

[2] = target: Progesterone receptor (Homo sapiens) (UniProt P06401); experiment: qHTS assay to identify small molecule agonists of the progesterone receptor (PR) signaling pathway (AID 1346784; calls by dose curve; also: nearly all actives have a fitted effect of over 30% in size)
How it was run: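 Fluorescence from LiveBLAzer B/G FRET substrate cleavage (2 hr, RT) reported PR activation in PR-UAS-bla HEK 293T cells treated 16 hr at 37C/5% CO2 with compounds; medium contained 2% charcoal-stripped FBS.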

[3] = qHTS assay to identify small molecule antagonists of the progesterone receptor (PR) signaling pathway - cell viability counter screen (AID 1346798); also: nearly all actives have a fitted effect of over 50% in size; also: potency is read from the fitted curve at half-maximal effect
How it was run: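 CellTiter-Glo luminescence; PR-UAS-bla HEK293T, 3,000 cells/well; compound + R5020, 16 hr, 37C/5% CO2; 30 min RT before read.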

[4] = qHTS assay to identify small molecule agonists of the progesterone receptor (PR) signaling pathway - cell viability counter screen (AID 1346799; calls by dose curve; also: nearly all actives have a fitted effect of over 45% in size; also: potency is read from the fitted curve at half-maximal effect)
How it was run: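 In parallel with the beta-lactamase readout, cytotoxicity toward PR-UAS-bla HEK293T cells was measured by CellTiter-Glo luminescence following 16 hr compound incubation in 2% charcoal-stripped FBS medium.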

[5] = qHTS assay to identify small molecule agonists of the TGF-beta/Smad signaling pathway - cell viability counter screen (AID 1346829); also: top concentration of the series differs between compounds; nearly all actives have a fitted effect of over 45% in size
How it was run: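 CellTiter-Glo luminescence readout; SBE-bla HEK 293T cells, overnight plating, compound 5 hr at 37 C/5% CO2, then bla substrate 2 hr RT, then CellTiter-Glo 30 min RT.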

[6] = qHTS assay to identify small molecule agonists of the TGF-beta/Smad signaling pathway (AID 1346859; active = well fitted activation curve with a large enough effect in the signal ratio in the repeat runs, not every such curve was filed as active; the % refers to the signal ratio; also: series mostly up to about 77 µM)
How it was run: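 After overnight seeding, SBE-bla HEK 293T cells are dosed with compounds in DMSO and kept 5 hr at 37 C, 5% CO2. LiveBLAzer-type FRET substrate is then applied for 2 hr at room temperature.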

[7] = Human pregnane X receptor (PXR) small molecule agonists, qHTS cell viability counter screen (AID 1346977); also: nearly all actives have a fitted effect of over 50% in size; also: potency is read from the fitted curve at half-maximal effect
How it was run: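 Viability counter screen: CellTiter-Fluor signal in PXR-Luc HepG2 cells, 24hr compound exposure, 37C, 5% CO2.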

[8] = Caspase-3/7 induction in HepG2 cells by small molecules, qHTS assay (AID 1346978); also: nearly all actives have a fitted effect of over 15% in size
How it was run: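 Wild-type HepG2 cells, 2,000/well, settled 5 hr at 37 C and 5% CO2, then compound-treated for 17 hr; caspase-3/7 activity read by luminescent Caspase-Glo 3/7 after 30 min at room temperature.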

[9] = Caspase-3/7 induction in CHO-K1 cells by small molecules, qHTS cell viability counter screen (AID 1346979); also: nearly all actives have a fitted effect of over 35% in size; also: potency is read from the fitted curve at half-maximal effect
How it was run: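 Viability readout by fluorescence (CellTiter-Fluor) on wild-type CHO-K1 cells exposed for 16hr at 37C and 5% CO2 to compounds delivered in DMSO; reagent incubated 1hr before reading.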

[10] = Caspase-3/7 induction in CHO-K1 cells by small molecules, qHTS assay (AID 1346980); also: nearly all actives have a fitted effect of over 15% in size
How it was run: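 Wild-type CHO-K1 cells exposed to compounds for 17hr at 37 C, 5% CO2. Caspase-3/7 activity then measured by Caspase-Glo 3/7 luminescence after 30min at room temperature.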

[11] = Caspase-3/7 induction in HepG2 cells by small molecules, qHTS cell viability counter screen (AID 1346981); also: nearly all actives have a fitted effect of over 30% in size; also: potency is read from the fitted curve at half-maximal effect
How it was run: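 Cell viability is measured as a cytotoxicity counter screen alongside the Caspase-Glo 3/7 readout in identical wells. Wild-type HepG2 cells are treated with test compounds for 16 hr at 37 C before CellTiter-Fluor addition and a 1-hr incubation.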

[12] = target: Nuclear receptor subfamily 1 group I member 2 (Homo sapiens) (UniProt O75469); experiment: Human pregnane X receptor (PXR) small molecule agonists, qHTS assay (AID 1346982); also: nearly all actives have a fitted effect of over 35% in size; also: potency is read from the fitted curve at half-maximal effect
How it was run: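 Cells: HepG2 stably carrying PXR-Luc. Medium held 5% charcoal-stripped FBS. Compounds in DMSO added after 5 hr plating, incubated 24 hr, then luminescence quantified with ONE-Glo.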

[13] = target: Nuclear receptor subfamily 1 group I member 2 (Rattus norvegicus) (UniProt Q9R1A7); experiment: Rat pregnane X receptor (rPXR) activation by small molecules, qHTS assay (AID 1346983); settings: rPXR luciferase reporter cells, One-Glo luminescence, 24 h; max activation: stronger effect = higher value; also: nearly all actives have a fitted effect of over 20% in size
How it was run: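 Cell-based rPXR activation assay: rPXR cells, 2,000 per well, rested 5hr at 37 C, then exposed to compounds in DMSO for 24 hr at 37 C. Luciferase activity read by One-Glo luminescence after 30 min at room temperature.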

[14] = target: Nuclear receptor subfamily 1 group I member 2 (Homo sapiens) (UniProt O75469); experiment: CYP3A4 induction through human pregnane X receptor (PXR) by small molecules, qHTS assay (AID 1346984); also: nearly all actives have a fitted effect of over 40% in size
How it was run: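 Quantitative HTS in DPX-2 cells, i.e. HepG2 transfected with PXR response element and CYP3A4-promoter luciferase. Compounds in DMSO incubated 24hr at 37C; then P450-Glo CYP3A4 substrate, 3uM final, 3hr; One-Glo luminescence.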

[15] = target: Nuclear receptor subfamily 1 group I member 2 (Homo sapiens) (UniProt O75469); experiment: Human pregnane X receptor (PXR) activation by small molecules, qHTS assay (AID 1346985); also: nearly all actives have a fitted effect of over 40% in size
How it was run: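 DPX-2 cells (HepG2 co-transfected with a PXR response element and a CYP3A4-promoter luciferase construct) were seeded at 2,000 per well, rested 5 hr at 37C, then exposed to DMSO-dissolved compounds for 24 hr. Activation was read as luciferase luminescence.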

[16] = target: Cytochrome P450 2D6 (Homo sapiens) (UniProt P10635); experiment: Cytochrome P450 Family 2 Subfamily D Member 6 (CYP2D6) small molecule antagonists: luciferase reporter qHTS assay (AID 1671196); also: nearly all actives have a fitted effect of over 50% in size; also: potency is read from the fitted curve at half-maximal effect
How it was run: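 Enzyme and proluciferin substrate were first combined with test chemical for 10 min at room temperature. Adding NADPH regeneration solution started a 1 h reaction, stopped with luciferin detection reagent and read by luminescence 20 min later.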

[17] = target: Progesterone receptor (Homo sapiens) (UniProt P06401); experiment: qHTS assay to identify small molecule antagonists of the progesterone receptor (PR) signaling pathway (AID 1346795; active = well fitted inhibition curve with a large enough effect in the signal ratio in the repeat runs, not every such curve was filed as active; the % refers to the signal ratio; also: potency is read from the fitted curve at half-maximal effect)
How it was run: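 Fluorescence intensity measured 2 hr after adding beta-lactamase FRET substrate to PR-UAS-bla HEK293T cells that had been co-treated 16 hr with compound and 1 nM R5020 (final concentration) in 2% charcoal-stripped FBS.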

[18] = qHTS assay to identify small molecule antagonists of the TGF-beta/Smad signaling pathway - cell viability counter screen (AID 1346824); also: nearly all actives have a fitted effect of over 50% in size
How it was run: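 SBE-bla HEK 293T cells, incubated overnight, then compound plus 0.25 ng/mL TGF-beta1 (stock added) for 5 hr at 37 C. Viability was read in the same wells by CellTiter-Glo luminescence after 30 min at room temperature.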

[19] = target: Thyrotropin-releasing hormone receptor (Homo sapiens) (UniProt P34981); experiment: qHTS assay to identify small molecule antagonists of the thyrotropin-releasing hormone receptor (TRHR) signaling pathway (AID 1346877; active = well fitted inhibition curve with a large enough effect in the repeat runs, not every such curve was filed as active; also: series mostly up to about 51 µM)
How it was run: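 Antagonism is measured as suppression of the calcium response to 1 nM TRH in TRHR-HEK293 cells that have been dye-loaded for 2 h at 37 °C after overnight plating. Each compound is tested at 15 concentrations in triplicate.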

[20] = target: Thyrotropin-releasing hormone receptor (Homo sapiens) (UniProt P34981); experiment: qHTS assay to identify small molecule agonists of the thyrotropin-releasing hormone receptor (TRHR) signaling pathway (AID 1346891; calls by dose curve;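 also: HEK293 cells expressing TRHR with calcium dye readout; series mostly up to about 58 µM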)
How it was run: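 Compounds were tested as agonists at 15 concentrations, in triplicate, on TRHR-Hek293 cells; calcium-sensitive dye fluorescence was recorded for 3 min following addition.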
% is scaled to controls: 0 for no effect and ±100 for the full control effect.

Chain of Thyrotropin-releasing hormone receptor (Homo sapiens) (P34981 whole entry, looked up): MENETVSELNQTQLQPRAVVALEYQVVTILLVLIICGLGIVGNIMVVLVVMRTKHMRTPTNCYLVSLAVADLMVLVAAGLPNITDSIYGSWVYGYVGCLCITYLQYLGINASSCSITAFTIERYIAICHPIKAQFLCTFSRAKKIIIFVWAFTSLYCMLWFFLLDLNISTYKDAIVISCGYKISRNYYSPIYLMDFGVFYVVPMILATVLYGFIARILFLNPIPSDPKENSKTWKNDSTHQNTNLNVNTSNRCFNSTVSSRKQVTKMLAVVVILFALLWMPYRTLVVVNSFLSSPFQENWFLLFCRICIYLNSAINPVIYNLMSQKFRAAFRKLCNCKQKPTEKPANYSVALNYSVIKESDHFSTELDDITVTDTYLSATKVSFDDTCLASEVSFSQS
Chain of Cytochrome P450 2D6 (Homo sapiens) (P10635 whole entry, looked up): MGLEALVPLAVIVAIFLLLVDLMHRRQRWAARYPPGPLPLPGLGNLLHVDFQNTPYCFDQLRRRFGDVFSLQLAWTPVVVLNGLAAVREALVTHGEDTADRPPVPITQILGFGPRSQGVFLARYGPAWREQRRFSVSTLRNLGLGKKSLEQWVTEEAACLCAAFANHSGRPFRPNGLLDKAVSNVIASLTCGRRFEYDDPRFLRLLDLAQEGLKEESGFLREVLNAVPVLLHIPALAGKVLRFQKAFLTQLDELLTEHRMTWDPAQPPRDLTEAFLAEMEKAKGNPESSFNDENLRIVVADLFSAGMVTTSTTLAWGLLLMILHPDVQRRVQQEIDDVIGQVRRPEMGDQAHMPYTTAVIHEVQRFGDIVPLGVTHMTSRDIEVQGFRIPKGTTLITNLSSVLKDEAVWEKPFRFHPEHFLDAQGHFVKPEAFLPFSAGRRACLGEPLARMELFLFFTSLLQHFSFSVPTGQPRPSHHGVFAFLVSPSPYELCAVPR
Chain of Nuclear receptor subfamily 1 group I member 2 (Homo sapiens) (O75469 whole entry, looked up): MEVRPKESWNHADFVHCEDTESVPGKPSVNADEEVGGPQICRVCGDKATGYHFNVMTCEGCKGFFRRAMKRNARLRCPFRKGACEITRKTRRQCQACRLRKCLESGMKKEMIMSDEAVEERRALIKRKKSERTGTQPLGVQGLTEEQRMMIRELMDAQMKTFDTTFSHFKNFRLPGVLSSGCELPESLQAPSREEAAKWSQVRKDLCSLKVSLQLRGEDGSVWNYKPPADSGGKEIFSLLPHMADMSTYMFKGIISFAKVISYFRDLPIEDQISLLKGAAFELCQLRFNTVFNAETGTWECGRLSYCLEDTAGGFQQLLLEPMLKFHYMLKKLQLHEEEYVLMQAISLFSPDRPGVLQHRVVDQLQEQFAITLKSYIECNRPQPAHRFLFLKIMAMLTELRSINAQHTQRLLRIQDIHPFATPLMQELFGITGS
Chain of Nuclear receptor subfamily 1 group I member 2 (Rattus norvegicus) (Q9R1A7 whole entry, looked up): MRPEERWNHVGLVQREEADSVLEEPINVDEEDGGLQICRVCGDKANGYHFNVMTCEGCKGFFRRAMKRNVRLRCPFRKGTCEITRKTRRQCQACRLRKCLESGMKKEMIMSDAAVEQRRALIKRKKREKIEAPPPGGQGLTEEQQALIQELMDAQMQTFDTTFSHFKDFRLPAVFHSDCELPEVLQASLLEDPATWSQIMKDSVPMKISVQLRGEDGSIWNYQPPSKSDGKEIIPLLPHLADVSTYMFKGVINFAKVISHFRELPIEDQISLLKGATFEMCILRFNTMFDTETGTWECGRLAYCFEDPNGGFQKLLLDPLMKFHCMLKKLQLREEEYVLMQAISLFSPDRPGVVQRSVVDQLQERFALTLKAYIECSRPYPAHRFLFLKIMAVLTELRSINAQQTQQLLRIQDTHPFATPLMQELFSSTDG
Chain of Progesterone receptor (Homo sapiens) (P06401 whole entry, looked up): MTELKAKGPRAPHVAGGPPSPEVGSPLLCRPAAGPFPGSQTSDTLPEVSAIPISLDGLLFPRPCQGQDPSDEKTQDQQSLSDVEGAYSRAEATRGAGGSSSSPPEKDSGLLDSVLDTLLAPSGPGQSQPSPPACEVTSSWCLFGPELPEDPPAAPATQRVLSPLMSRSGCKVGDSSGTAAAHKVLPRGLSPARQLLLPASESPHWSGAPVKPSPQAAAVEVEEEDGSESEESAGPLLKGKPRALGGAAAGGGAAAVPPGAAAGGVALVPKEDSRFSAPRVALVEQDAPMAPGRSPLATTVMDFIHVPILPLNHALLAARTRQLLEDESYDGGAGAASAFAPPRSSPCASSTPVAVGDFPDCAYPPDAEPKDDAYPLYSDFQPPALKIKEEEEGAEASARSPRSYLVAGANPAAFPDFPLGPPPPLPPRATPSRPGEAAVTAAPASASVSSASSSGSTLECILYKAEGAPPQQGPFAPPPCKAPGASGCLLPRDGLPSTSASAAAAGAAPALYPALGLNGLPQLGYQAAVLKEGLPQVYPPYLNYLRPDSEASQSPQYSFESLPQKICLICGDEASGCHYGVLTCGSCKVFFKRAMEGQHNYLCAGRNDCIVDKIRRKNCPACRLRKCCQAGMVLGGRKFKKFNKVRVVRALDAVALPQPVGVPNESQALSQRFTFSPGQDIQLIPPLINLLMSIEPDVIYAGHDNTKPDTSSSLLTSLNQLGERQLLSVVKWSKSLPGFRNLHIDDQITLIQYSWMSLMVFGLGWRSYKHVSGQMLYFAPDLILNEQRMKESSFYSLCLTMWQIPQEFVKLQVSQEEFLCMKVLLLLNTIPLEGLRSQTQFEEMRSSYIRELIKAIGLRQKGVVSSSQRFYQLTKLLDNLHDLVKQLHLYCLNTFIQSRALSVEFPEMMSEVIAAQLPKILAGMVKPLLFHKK

NCCN
active: Potency [16] 31.7 µM
inactive: Potency [1] | Potency [2] | Potency [3] | Potency [4] | Potency [5] | outcome [6] | Potency [7] | Potency [8] | Potency [9] | Potency [10] | Potency [11] | Potency [12] | max activation [13] -1.7% | Potency [14] | Potency [15]

O=C(O)c1cc(=O)[nH]c(=O)[nH]1
active: Potency [16] 6.34 µM
inactive: Potency [1] | Potency [2] | Potency [17] | Potency [4] | Potency [5] | outcome [6] | Potency [7] | Potency [8] | Potency [9] | Potency [10] | Potency [11] | Potency [12] | max activation [13] -3.14% | Potency [14] | Potency [15]

Cc1ccc(/C(=C\CN2CCCC2)c2ccccn2)cc1
inactive: Potency [1] | Potency [17] | Potency [3] | Potency [4] | Potency [18] | Potency [5] | outcome [6] | Potency [8] | Potency [9] | Potency [10] | Potency [11] | Potency [12] | max activation [13] -1.02% | Potency [14] | Potency [15]

[O-]/[N+](=N\O)c1ccccc1
inactive: Potency [1] | Potency [2] | Potency [4] | Potency [18] | Potency [5] | outcome [6] | Potency [19] | Potency [20] | Potency [7] | Potency [8] | Potency [9] | Potency [10] | Potency [11] | Potency [16]

Nc1ccc2c(O)cc(S(=O)(=O)O)cc2c1
active: Potency [1] 48.6 µM and 21.7 µM | Potency [7] 28.2 µM and 21.7 µM | Potency [9] 48.6 µM and 19.3 µM | Potency [11] 27.3 µM and 21.7 µM | Potency [12] 30.7 µM | Potency [16] 35.6 µM and 71 µM
inactive: Potency [2] | Potency [18] | Potency [5] | outcome [6] | Potency [19] | Potency [20] | Potency [8] | Potency [10]
inactive and 9.69 µM (active): Potency [4]

c1ccc2c(c1)[nH]c1ccccc12
active: Potency [17] 26.8 µM | Potency [12] 47.7 µM and 61.1 µM
39.2 µM (active) and inactive: Potency [16]
inactive: Potency [1] | Potency [2] | Potency [4] | Potency [18] | Potency [5] | outcome [6] | Potency [19] | Potency [20] | Potency [7] | Potency [8] | Potency [9] | Potency [10] | Potency [11]

CC1(C)NC(=O)N(c2ccc([N+](=O)[O-])c(C(F)(F)F)c2)C1=O
active: Potency [17] 17.2 µM and 11.9 µM
inactive: Potency [1] | Potency [2] | Potency [18] | Potency [5] | outcome [6] | Potency [19] | Potency [20] | Potency [7] | Potency [8] | Potency [10] | Potency [11] | Potency [16]

CC1(C)C(C=C(Cl)Cl)C1C(=O)OCc1cccc(Oc2ccccc2)c1 (stereo unspecified)
inactive: Potency [1] | Potency [2] | Potency [3] | Potency [4] | Potency [18] | Potency [5] | outcome [6] | Potency [19] | Potency [20] | Potency [7] | Potency [8] | Potency [9] | Potency [10] | Potency [11] | max activation [13] 4.94% | Potency [14] | Potency [15]
active: Potency [12] 24.2 µM

Cc1cccc(Nc2ccccc2C(=O)O)c1C
48.6 µM (active) and inactive: Potency [12]
inactive: Potency [1] | Potency [2] | Potency [4] | Potency [18] | Potency [5] | outcome [6] | Potency [19] | Potency [20] | Potency [7] | Potency [8] | Potency [9] | Potency [10] | Potency [11] | Potency [16]

CC(=O)Nc1ccc2c(c1)Cc1cc(NC(C)=O)ccc1-2
inactive: Potency [1] | Potency [17] | Potency [3] | Potency [4] | Potency [18] | Potency [5] | outcome [6] | Potency [19] | Potency [20] | Potency [7] | Potency [8] | Potency [9] | Potency [10] | Potency [11] | Potency [16]
active: Potency [12] 17.2 µM and 7.7 µM

Cc1ccc([N+](=O)[O-])c(C)c1
inactive: Potency [1] | Potency [2] | Potency [17] | Potency [18] | Potency [5] | outcome [6] | Potency [19] | Potency [20] | Potency [7] | Potency [8] | Potency [9] | Potency [10] | Potency [11] | Potency [12] | Potency [16]
19.3 µM (active) and inactive: Potency [4]

CN(C)CCCN1c2ccccc2Sc2ccc(Cl)cc21
inactive: Potency [1] | Potency [18] | Potency [5] | outcome [6] | Potency [19] | Potency [20]
active: Potency [17] 43.3 µM and 21.1 µM | Potency [3] 27.3 µM and 29.8 µM | Potency [4] 30.6 µM and 23.7 µM | Potency [7] 27.3 µM and 26.6 µM | Potency [9] 54.5 µM and 29.8 µM | Potency [11] 61.1 µM and 29.8 µM

Cc1ccc2c(c1)C(=O)OC2=O
inactive: Potency [1] | Potency [2] | Potency [17] | Potency [4] | Potency [5] | outcome [6] | Potency [19] | Potency [20] | Potency [7] | Potency [8] | Potency [9] | Potency [10] | Potency [11] | Potency [12]
inactive and 6.33 µM (active): Potency [16]

C=C[C@H]1CN2CC[C@H]1C[C@@H]2[C@@H](O)c1ccnc2ccc(OC)cc12
inactive: Potency [1] | Potency [2] | Potency [17] | Potency [4] | Potency [5] | outcome [6] | Potency [19] | Potency [20] | Potency [7] | Potency [8] | Potency [9] | Potency [10] | Potency [11] | max activation [13] -2.45%
